Measured values reported in PubChem BioAssay (NCI).
This is part of a sample that, as a whole, favours compounds with a hit. Of some 83,000 tested, about 20% had one in any assay.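 96-well plates, one dose, 48 hours. Percent growth reported; active if below 10.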 Unmarked numbers belong to inactive results. Calls of active or inactive are those of the source.

What was measured:
Assay in all cases: NCI-60 one-dose screen, 48 h (100 = growth as untreated, 0 = no growth, -100 = all killed)
Settings in all cases: 10 µM unless noted
T-47D breast = system: T-47D breast
BT-549 breast = system: BT-549 breast
MDA-MB-435 melanoma = system: MDA-MB-435 melanoma
SW-620 colon = system: SW-620 colon
MCF7 breast = system: MCF7 breast
HCT-116 colon = system: HCT-116 colon
HCC-2998 colon = system: HCC-2998 colon
KM12 colon = system: KM12 colon

CCN(CC)CCCN1C(=O)c2c(c(C)c3c(oc4ccc(O)cc43)c2C)C1=O
growth (T-47D breast): 87.2%
growth (BT-549 breast): 96.6%
growth (MDA-MB-435 melanoma): 93.4%
growth (SW-620 colon): -37% (active)
growth (MCF7 breast): 65.8%
growth (HCT-116 colon): -77.9% (active)
growth (HCC-2998 colon): 67%
growth (KM12 colon): 70.7%

CNC(C)[C@H]1CCC2C3CC=C4C(=O)[C@@H](NC(=O)C=C(C)C)CC[C@]4(C)C3CC[C@@]21C (some centres undefined)
growth (T-47D breast): -21% (active)
growth (BT-549 breast): 35.9%
growth (MDA-MB-435 melanoma): -40.6% (active)
growth (SW-620 colon): -52% (active)
growth (MCF7 breast): -41.8% (active)
growth (HCT-116 colon): -30% (active)
growth (HCC-2998 colon): -6.4% (active)
growth (KM12 colon): 10.1%

O=C(Nc1ccccc1O)c1ccc(CNC(=O)c2ccsc2Nc2ccnc(C(F)(F)F)c2)cc1
growth (T-47D breast): 25%
growth (BT-549 breast): 51.7%
growth (MDA-MB-435 melanoma): 14.9%
growth (SW-620 colon): 19.1%
growth (MCF7 breast): 24.5%
growth (HCT-116 colon): 15.9%
growth (HCC-2998 colon): 44.5%
growth (KM12 colon): 30%

CC1(C)N=C(N)N=C(N)N1c1ccc(CCCCc2ccccc2)c(Cl)c1
growth (T-47D breast): 15.8%
growth (BT-549 breast): -16% (active)
growth (MDA-MB-435 melanoma): 27.8%
growth (SW-620 colon): 20.5%
growth (MCF7 breast): 1.84% (active)
growth (HCT-116 colon): 13.9%
growth (HCC-2998 colon): -43.9% (active)
growth (KM12 colon): -79.7% (active)

C=CC(=O)Nc1ccc(Nc2nccc(-c3ccc(N4CCCC4)c(C#N)c3)n2)cc1
growth (T-47D breast): 41.5%
growth (BT-549 breast): 45.6%
growth (MDA-MB-435 melanoma): -11.8% (active)
growth (SW-620 colon): 3% (active)
growth (MCF7 breast): 9.75% (active)
growth (HCT-116 colon): 24.8%
growth (HCC-2998 colon): 31.5%
growth (KM12 colon): 14.6%

c1nc2ccc(-c3cc4ccc5[nH]ncc5c4c4c3CCCC4)cc2[nH]1
growth (T-47D breast): 60.3%
growth (BT-549 breast): 34.1%
growth (MDA-MB-435 melanoma): 21.2%
growth (SW-620 colon): 39.4%
growth (MCF7 breast): 59%
growth (HCT-116 colon): 7.07% (active)
growth (HCC-2998 colon): 75.5%
growth (KM12 colon): 30.8%

CN(C)CCN1C(=O)c2cccc3c(/C=C/CN4C(=O)c5cccc6cccc(c56)C4=O)ccc(c23)C1=O
growth (T-47D breast): 97.6%
growth (BT-549 breast): 97%
growth (MDA-MB-435 melanoma): 89.3%
growth (SW-620 colon): 11.9%
growth (MCF7 breast): -71.6% (active)
growth (HCT-116 colon): 9.57% (active)
growth (HCC-2998 colon): 36.4%
growth (KM12 colon): -79.4% (active)

O=C(Nc1cc(Cl)ccc1O)c1cccc(Nc2ccnc(C(F)(F)F)c2)c1
growth (T-47D breast): 10.8%
growth (BT-549 breast): 34.9%
growth (MDA-MB-435 melanoma): 31.2%
growth (SW-620 colon): 62.9%
growth (MCF7 breast): 26%
growth (HCT-116 colon): 26.1%
growth (HCC-2998 colon): 25.5%
growth (KM12 colon): 36.5%

N#Cc1c(-c2ccccc2)nc(SCc2nnc(-c3ccc(Cl)cc3)o2)[nH]c1=O
growth (T-47D breast): 53.8%
growth (BT-549 breast): 76.3%
growth (MDA-MB-435 melanoma): 109%
growth (SW-620 colon): 100%
growth (MCF7 breast): 91.3%
growth (HCT-116 colon): 83.9%
growth (HCC-2998 colon): 103%
growth (KM12 colon): 102%

O=C1c2ccccc2C(=O)c2c1c(C(=O)NCc1ccccc1)c1ccccn21
growth (T-47D breast): 103%
growth (BT-549 breast): 101%
growth (MDA-MB-435 melanoma): 103%
growth (SW-620 colon): 94.2%
growth (MCF7 breast): 79%
growth (HCT-116 colon): 97.1%
growth (HCC-2998 colon): 99.9%
growth (KM12 colon): 101%

O=C(O)c1cn(C2CC2)c2cc(N3CCN(C(=O)Nc4nc(-c5ccc(Br)cc5)cs4)CC3)c(F)cc2c1=O
growth (T-47D breast): 27.3%
growth (BT-549 breast): 1.15% (active)
growth (MDA-MB-435 melanoma): 9.05% (active)
growth (SW-620 colon): 21.6%
growth (MCF7 breast): 5.12% (active)
growth (HCT-116 colon): 18.5%
growth (HCC-2998 colon): 35.4%
growth (KM12 colon): 11.1%

CC(=O)O[C@H]1C[C@@H]2C(C)(C)C(=O)CC[C@@]2(C)c2ccc(C(C)C)cc21
growth (T-47D breast): 102%
growth (BT-549 breast): 101%
growth (MDA-MB-435 melanoma): 100%
growth (SW-620 colon): 104%
growth (MCF7 breast): 107%
growth (HCT-116 colon): 105%
growth (HCC-2998 colon): 107%
growth (KM12 colon): 97.7%

NC(=O)c1cccc([C@@H]2O[C@H](CO)[C@@H](O)[C@H]2O)c1
growth (T-47D breast): 85.7%
growth (BT-549 breast): 90.9%
growth (MDA-MB-435 melanoma): 106%
growth (SW-620 colon): 24%
growth (MCF7 breast): 61.8%
growth (HCT-116 colon): 72.7%
growth (HCC-2998 colon): 93.9%
growth (KM12 colon): 34.7%

COC(=O)/C=C1/SC(=Nc2ccc([N+](=O)[O-])cc2)N(CCc2c[nH]c3ccc(O)cc23)C1=O
growth (T-47D breast): 53.9%
growth (BT-549 breast): 25.7%
growth (MDA-MB-435 melanoma): 43.1%
growth (SW-620 colon): 85.5%
growth (MCF7 breast): 30.6%
growth (HCT-116 colon): 14.6%
growth (HCC-2998 colon): 20.9%
growth (KM12 colon): 41.7%

OCCNCCNC(Cc1ccc(Cl)cc1)c1ccccc1 (centres undefined)
growth (T-47D breast): 44.6%
growth (BT-549 breast): 79.7%
growth (MDA-MB-435 melanoma): 98.6%
growth (SW-620 colon): 107%
growth (MCF7 breast): 85.1%
growth (HCT-116 colon): 75.7%
growth (HCC-2998 colon): 91.6%
growth (KM12 colon): 90.4%

COc1cccc(NCc2nnc(Nc3ccc(Cl)cc3)c3ccccc23)c1
growth (T-47D breast): -8.49% (active)
growth (BT-549 breast): -12.2% (active)
growth (MDA-MB-435 melanoma): -10.3% (active)
growth (SW-620 colon): 11.9%
growth (MCF7 breast): -1.96% (active)
growth (HCT-116 colon): -44.2% (active)
growth (HCC-2998 colon): 2.79% (active)
growth (KM12 colon): -24.9% (active)

CCOC(=O)C1=C(C)C(Cl)=N/C1=C\c1[nH]c(Cl)c(C)c1C(=O)OCC
growth (T-47D breast): 94.9%
growth (BT-549 breast): 91.2%
growth (MDA-MB-435 melanoma): 103%
growth (SW-620 colon): 106%
growth (MCF7 breast): 90.3%
growth (HCT-116 colon): 84.5%
growth (HCC-2998 colon): 130%
growth (KM12 colon): 100%

Cc1c2cccnc2c(C)c2c1c1cc(CO)ccc1n2C
growth (T-47D breast): 17%
growth (BT-549 breast): 35%
growth (MDA-MB-435 melanoma): 22.6%
growth (SW-620 colon): 15.8%
growth (MCF7 breast): 6.87% (active)
growth (HCT-116 colon): 6.95% (active)
growth (HCC-2998 colon): 34.7%
growth (KM12 colon): 31.1%

CC1=CC(c2ccco2)=C2C(N)=NNC2N1 (centres undefined)
growth (T-47D breast): 85.1%
growth (BT-549 breast): 100%
growth (MDA-MB-435 melanoma): 101%
growth (SW-620 colon): 102%
growth (MCF7 breast): 91%
growth (HCT-116 colon): 100%
growth (HCC-2998 colon): 99.2%
growth (KM12 colon): 105%

COc1ccc(/C=C(/C(=O)n2cnnn2)c2cc(OC)c(OC)c(OC)c2)cc1
growth (T-47D breast): 43.1%
growth (BT-549 breast): 38.2%
growth (MDA-MB-435 melanoma): -50.3% (active)
growth (SW-620 colon): 21.2%
growth (MCF7 breast): 16.2%
growth (HCT-116 colon): 13.7%
growth (HCC-2998 colon): 28.2%
growth (KM12 colon): 17.7%

CCCn1nc(C(=O)N(C)Cc2ccccc2)c2c1CCC(N1CCc3ccccc31)C2 (centres undefined)
growth (T-47D breast): 108%
growth (BT-549 breast): 94.8%
growth (MDA-MB-435 melanoma): 106%
growth (SW-620 colon): 104%
growth (MCF7 breast): 85.3%
growth (HCT-116 colon): 77.8%
growth (HCC-2998 colon): 116%
growth (KM12 colon): 106%

O=C(/C=C(O)/C=C/c1cccc2[nH]ccc12)/C=C/c1cccc2[nH]ccc12
growth (T-47D breast): 65%
growth (BT-549 breast): 76.4%
growth (MDA-MB-435 melanoma): -2.09% (active)
growth (SW-620 colon): 50.5%
growth (MCF7 breast): 16.5%
growth (HCT-116 colon): 46.3%
growth (HCC-2998 colon): 102%
growth (KM12 colon): 95.3%

CCCCNC(=O)c1cc([N+](=O)[O-])cc(C2CCCCC2)c1O
growth (T-47D breast): 12%
growth (BT-549 breast): 36.5%
growth (MDA-MB-435 melanoma): 33.3%
growth (SW-620 colon): 68.6%
growth (MCF7 breast): 39.3%
growth (HCT-116 colon): 27.8%
growth (HCC-2998 colon): 25%
growth (KM12 colon): 39.5%

CC(=O)/C(=C/c1ccc([N+](=O)[O-])cc1)C(=O)c1ccccc1
growth (T-47D breast): 67.6%
growth (BT-549 breast): 89.8%
growth (MDA-MB-435 melanoma): 77.3%
growth (SW-620 colon): 65.4%
growth (MCF7 breast): 29.2%
growth (HCT-116 colon): 35.7%
growth (HCC-2998 colon): 95.2%
growth (KM12 colon): 58.9%

C=C1C(=O)O[C@H]2[C@H]1CC/C(COC(=O)/C=C/C(=O)OC/C1=C/CC[C@@]3(C)O[C@H]3[C@H]3OC(=O)C(=C)[C@@H]3CC1)=C\CC[C@@]1(C)O[C@@H]21
growth (T-47D breast): 32.9%
growth (BT-549 breast): 93.9%
growth (MDA-MB-435 melanoma): 80.4%
growth (SW-620 colon): 6.25% (active)
growth (MCF7 breast): 22.2%
growth (HCT-116 colon): 2.7% (active)
growth (HCC-2998 colon): 106%
growth (KM12 colon): 90%

CC/C=C\CCC/C=C1/C(=O)C=C[C@@H]1C/C=C\CCCC(=O)OC
growth (T-47D breast): 34.4%
growth (BT-549 breast): -25% (active)
growth (MDA-MB-435 melanoma): -22.3% (active)
growth (SW-620 colon): 3.05% (active)
growth (MCF7 breast): 17%
growth (HCT-116 colon): -52.4% (active)
growth (HCC-2998 colon): 8.12% (active)
growth (KM12 colon): -20.6% (active)

CC1(C)C(N)=Nc2cc(OCCCN3Cc4ccccc4C3)c(OCC3CC3)cc21
growth (T-47D breast): 45.8%
growth (BT-549 breast): 76.5%
growth (MDA-MB-435 melanoma): 66.6%
growth (SW-620 colon): 87.8%
growth (MCF7 breast): 50.4%
growth (HCT-116 colon): 49.2%
growth (HCC-2998 colon): 11.9%
growth (KM12 colon): 84.2%

Cc1ccc2nc(/C(C#N)=C(/CCCO)NC(Cc3ccccc3)C(=O)OCc3ccccc3)[nH]c(=O)c2c1 (centres undefined)
growth (T-47D breast): 93%
growth (BT-549 breast): 94.2%
growth (MDA-MB-435 melanoma): 89.5%
growth (SW-620 colon): 110%
growth (MCF7 breast): 99.8%
growth (HCT-116 colon): 96.9%
growth (HCC-2998 colon): -12.5% (active)
growth (KM12 colon): 109%
